Results reported in the supplement of paper PMC11732987, “Enantioselective OTUD7B fragment discovery through chemoproteomics screening and high-throughput optimisation” (Communications Chemistry, 2025).

Columns and labels:
Test in all cases: log2 ratio of Biotin-Ahx-Ub-VS probe labelling (fragment/DMSO); higher = less target engagement (more negative = stronger competition), active = hit call of the paper (q ≤ 0.05, log2 ratio ≤ -1)
Settings in all cases: compound concentration: 200 uM; treatment time: 3 h
USP42 = molecular target: T1, USP42 (UniProt Q9H9J4)
T1 sequence (whole entry): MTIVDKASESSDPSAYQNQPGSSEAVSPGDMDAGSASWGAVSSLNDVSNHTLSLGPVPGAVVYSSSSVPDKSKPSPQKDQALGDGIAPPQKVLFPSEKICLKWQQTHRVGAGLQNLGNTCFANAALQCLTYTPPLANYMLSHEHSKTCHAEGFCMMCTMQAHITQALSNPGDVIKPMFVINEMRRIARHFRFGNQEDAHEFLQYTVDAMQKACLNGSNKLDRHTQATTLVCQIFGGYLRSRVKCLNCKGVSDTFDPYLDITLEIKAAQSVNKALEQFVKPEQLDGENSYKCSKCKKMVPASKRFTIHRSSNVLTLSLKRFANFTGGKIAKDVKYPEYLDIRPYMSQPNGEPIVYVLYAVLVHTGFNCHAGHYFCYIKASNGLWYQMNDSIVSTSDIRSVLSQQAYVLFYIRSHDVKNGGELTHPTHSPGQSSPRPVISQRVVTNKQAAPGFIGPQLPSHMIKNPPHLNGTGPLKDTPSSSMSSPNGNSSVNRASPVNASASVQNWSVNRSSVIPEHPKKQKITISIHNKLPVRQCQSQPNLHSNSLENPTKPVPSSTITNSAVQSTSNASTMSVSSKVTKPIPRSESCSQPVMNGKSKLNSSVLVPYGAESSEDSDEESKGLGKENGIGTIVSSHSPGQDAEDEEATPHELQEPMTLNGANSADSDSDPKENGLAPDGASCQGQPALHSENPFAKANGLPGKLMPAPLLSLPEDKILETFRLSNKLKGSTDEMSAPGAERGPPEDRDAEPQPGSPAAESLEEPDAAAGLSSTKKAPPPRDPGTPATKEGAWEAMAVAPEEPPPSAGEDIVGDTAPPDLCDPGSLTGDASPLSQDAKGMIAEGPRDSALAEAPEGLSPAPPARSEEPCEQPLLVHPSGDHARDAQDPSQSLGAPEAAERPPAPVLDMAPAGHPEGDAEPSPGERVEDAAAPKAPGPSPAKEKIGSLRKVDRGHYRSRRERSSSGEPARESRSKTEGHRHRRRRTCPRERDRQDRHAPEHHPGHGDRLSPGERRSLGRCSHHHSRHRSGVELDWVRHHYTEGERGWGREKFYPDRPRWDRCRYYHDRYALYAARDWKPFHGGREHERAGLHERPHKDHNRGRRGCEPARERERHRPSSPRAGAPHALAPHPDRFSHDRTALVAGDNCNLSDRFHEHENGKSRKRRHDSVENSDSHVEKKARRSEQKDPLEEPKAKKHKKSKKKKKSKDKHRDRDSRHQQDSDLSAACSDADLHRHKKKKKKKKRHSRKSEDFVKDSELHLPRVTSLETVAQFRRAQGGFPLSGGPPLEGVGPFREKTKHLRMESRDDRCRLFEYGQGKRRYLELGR
How it was run: (§1)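 HEK293T lysate in Tris/CHAPS/IGEPAL buffer with protease inhibitors (495 µg per sample) was given fragment at 200 µM or vehicle for 3 h, in triplicate. It then received Biotin-Ahx-Ub-VS at 0.5 µM final for 1 h. Labelled DUBs were NeutrAvidin-enriched, digested with LysC and trypsin, and run by diaPASEF LC-MS/MS. Values are average log2 fragment/vehicle ratios by unpaired t-test on global-median-normalised Spectronaut quantities of proteins with ≥2 unique peptides.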

USP46 = USP46 (UniProt P62068)
Sequence of USP46 (P62068 whole entry): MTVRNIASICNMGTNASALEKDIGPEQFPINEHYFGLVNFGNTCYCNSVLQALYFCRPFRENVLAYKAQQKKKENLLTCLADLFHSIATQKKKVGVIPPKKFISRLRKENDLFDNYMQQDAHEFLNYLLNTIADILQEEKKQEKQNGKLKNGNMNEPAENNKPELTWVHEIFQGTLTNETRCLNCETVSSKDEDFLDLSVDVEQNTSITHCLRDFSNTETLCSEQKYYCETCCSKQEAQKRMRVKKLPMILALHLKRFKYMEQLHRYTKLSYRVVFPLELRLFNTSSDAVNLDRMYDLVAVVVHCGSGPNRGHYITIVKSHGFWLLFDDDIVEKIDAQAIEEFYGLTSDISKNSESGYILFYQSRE
How it was run: as §1

USP47 = molecular target: T2, USP47 (UniProt Q96K76)
T2 sequence (whole entry): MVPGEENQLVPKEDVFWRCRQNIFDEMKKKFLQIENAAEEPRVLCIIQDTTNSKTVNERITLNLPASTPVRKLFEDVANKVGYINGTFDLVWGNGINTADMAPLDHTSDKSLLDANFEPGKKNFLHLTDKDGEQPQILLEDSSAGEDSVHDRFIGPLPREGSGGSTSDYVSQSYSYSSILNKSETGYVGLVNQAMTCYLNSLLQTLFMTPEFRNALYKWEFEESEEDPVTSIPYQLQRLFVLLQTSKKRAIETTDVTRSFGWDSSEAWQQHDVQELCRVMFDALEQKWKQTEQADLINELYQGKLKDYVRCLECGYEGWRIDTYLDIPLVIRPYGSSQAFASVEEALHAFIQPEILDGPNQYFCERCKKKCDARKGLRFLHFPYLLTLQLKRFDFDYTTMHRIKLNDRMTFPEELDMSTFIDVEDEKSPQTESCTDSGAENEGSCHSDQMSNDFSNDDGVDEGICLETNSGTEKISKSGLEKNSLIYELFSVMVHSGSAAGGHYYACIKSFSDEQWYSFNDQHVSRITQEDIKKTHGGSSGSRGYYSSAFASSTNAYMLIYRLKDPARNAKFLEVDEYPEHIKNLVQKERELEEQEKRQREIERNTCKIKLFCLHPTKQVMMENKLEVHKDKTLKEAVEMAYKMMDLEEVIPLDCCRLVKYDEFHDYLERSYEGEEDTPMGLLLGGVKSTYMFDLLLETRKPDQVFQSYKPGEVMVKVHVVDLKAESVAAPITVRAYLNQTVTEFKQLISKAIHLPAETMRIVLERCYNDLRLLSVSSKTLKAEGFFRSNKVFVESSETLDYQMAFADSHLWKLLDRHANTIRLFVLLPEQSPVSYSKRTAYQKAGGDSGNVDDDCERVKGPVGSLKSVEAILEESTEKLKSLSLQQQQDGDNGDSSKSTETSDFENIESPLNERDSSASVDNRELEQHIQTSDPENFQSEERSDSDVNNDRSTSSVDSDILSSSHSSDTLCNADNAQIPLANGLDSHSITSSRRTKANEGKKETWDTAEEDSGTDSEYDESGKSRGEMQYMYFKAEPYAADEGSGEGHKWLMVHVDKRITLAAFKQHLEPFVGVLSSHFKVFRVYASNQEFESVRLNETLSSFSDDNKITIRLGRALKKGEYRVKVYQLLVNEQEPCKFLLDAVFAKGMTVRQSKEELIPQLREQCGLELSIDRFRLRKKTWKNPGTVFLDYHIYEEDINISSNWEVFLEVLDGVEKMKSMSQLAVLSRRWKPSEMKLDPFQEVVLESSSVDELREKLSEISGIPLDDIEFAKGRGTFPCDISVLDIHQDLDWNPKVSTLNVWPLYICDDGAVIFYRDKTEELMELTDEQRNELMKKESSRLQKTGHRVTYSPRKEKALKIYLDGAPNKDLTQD
How it was run: as §1

USP48 = molecular target: T3, USP48 (UniProt Q86UV5)
T3 sequence (whole entry): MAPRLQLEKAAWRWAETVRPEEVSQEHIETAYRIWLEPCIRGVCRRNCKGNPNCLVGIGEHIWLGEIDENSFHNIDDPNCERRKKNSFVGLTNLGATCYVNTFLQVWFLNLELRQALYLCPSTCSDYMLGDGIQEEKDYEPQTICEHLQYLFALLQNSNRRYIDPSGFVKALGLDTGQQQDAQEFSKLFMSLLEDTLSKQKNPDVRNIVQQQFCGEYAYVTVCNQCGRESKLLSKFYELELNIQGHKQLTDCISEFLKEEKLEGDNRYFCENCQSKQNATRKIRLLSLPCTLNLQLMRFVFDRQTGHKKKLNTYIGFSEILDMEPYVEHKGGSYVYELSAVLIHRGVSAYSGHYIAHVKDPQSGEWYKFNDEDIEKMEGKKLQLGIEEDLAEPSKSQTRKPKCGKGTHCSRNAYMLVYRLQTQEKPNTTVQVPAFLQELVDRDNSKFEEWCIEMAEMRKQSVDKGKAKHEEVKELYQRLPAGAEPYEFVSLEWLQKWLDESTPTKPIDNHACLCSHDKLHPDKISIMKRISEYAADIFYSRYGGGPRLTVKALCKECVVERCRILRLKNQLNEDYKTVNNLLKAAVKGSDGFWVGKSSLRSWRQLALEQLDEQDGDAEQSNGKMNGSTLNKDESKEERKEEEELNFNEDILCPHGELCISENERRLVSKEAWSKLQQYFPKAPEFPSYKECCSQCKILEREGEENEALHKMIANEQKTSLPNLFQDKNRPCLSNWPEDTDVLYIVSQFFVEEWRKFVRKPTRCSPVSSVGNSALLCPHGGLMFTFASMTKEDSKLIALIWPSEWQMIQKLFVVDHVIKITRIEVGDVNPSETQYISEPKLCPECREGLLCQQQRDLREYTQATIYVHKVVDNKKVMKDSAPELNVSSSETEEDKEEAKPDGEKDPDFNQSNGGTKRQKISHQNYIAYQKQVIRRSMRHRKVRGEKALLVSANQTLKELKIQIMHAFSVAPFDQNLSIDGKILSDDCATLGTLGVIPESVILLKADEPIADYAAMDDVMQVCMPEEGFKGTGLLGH
How it was run: as §1

USP5 = molecular target: T4, USP5 (UniProt P45974)
T4 sequence (whole entry): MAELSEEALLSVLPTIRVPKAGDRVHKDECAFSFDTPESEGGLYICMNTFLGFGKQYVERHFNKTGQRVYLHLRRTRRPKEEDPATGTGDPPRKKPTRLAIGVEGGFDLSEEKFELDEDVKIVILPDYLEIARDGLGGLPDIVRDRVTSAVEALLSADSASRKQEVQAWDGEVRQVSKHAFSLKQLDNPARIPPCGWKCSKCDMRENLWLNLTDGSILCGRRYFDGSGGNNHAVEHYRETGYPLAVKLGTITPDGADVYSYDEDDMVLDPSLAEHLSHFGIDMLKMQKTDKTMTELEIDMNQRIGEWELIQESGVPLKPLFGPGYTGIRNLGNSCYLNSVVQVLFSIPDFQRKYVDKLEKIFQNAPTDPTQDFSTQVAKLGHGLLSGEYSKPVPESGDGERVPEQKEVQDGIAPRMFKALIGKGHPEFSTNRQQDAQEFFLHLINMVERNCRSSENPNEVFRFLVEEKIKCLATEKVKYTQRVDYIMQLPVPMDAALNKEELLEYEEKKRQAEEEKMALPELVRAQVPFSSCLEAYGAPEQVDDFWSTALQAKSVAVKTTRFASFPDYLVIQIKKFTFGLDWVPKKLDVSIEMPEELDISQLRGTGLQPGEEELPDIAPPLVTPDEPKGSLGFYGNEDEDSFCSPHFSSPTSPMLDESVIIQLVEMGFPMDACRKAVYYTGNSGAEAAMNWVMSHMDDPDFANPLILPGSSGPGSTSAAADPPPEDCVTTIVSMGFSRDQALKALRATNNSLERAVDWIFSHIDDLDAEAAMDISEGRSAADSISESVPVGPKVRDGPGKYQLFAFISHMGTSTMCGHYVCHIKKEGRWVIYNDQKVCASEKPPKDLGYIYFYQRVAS
How it was run: as §1

USP54 = USP54 (UniProt Q70EL1)
Sequence of USP54 (Q70EL1 whole entry): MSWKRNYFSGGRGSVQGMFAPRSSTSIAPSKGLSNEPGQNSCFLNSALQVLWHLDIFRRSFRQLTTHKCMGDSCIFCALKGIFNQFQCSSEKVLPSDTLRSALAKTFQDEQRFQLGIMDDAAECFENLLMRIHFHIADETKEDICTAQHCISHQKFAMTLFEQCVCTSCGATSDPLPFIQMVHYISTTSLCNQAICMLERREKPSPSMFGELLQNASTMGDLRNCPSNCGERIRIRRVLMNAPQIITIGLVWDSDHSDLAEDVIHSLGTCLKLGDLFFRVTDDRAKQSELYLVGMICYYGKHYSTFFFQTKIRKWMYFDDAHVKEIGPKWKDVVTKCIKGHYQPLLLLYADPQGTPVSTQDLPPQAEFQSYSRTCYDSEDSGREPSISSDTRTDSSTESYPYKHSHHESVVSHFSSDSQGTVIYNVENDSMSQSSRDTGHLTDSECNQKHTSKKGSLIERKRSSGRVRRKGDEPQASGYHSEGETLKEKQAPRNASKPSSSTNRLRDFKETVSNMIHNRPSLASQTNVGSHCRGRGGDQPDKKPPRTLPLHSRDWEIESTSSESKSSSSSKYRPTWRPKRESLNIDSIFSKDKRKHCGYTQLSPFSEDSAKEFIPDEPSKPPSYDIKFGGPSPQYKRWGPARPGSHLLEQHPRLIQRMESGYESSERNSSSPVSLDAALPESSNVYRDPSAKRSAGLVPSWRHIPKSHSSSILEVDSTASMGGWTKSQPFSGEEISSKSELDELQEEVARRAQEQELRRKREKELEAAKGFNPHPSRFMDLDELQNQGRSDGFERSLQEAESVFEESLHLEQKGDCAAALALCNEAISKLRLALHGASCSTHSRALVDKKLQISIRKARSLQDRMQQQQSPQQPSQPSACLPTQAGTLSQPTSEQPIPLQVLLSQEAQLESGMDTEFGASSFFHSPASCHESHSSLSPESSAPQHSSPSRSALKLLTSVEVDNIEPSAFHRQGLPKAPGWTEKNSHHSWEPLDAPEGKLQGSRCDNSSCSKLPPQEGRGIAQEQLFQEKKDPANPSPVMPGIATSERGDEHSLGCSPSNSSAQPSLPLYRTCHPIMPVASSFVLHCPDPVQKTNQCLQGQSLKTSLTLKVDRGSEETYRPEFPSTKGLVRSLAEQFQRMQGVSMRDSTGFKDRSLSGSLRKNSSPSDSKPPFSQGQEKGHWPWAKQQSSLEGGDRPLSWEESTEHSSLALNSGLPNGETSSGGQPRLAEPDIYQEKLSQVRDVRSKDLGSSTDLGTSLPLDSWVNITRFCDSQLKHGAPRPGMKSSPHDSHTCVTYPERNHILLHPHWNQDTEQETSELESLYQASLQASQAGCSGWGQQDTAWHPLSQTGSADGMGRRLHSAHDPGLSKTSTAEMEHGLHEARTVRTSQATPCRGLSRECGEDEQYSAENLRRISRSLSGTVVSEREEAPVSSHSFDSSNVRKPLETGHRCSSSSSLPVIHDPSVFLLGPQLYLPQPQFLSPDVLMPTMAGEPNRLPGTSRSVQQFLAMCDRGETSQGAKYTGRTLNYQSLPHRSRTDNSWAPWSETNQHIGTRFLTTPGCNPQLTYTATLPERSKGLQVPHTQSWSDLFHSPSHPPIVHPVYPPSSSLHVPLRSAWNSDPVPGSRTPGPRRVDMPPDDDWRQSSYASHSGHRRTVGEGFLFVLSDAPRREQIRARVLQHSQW
How it was run: as §1

USP7 = USP7 (UniProt Q93009)
Sequence of USP7 (Q93009 whole entry, looked up): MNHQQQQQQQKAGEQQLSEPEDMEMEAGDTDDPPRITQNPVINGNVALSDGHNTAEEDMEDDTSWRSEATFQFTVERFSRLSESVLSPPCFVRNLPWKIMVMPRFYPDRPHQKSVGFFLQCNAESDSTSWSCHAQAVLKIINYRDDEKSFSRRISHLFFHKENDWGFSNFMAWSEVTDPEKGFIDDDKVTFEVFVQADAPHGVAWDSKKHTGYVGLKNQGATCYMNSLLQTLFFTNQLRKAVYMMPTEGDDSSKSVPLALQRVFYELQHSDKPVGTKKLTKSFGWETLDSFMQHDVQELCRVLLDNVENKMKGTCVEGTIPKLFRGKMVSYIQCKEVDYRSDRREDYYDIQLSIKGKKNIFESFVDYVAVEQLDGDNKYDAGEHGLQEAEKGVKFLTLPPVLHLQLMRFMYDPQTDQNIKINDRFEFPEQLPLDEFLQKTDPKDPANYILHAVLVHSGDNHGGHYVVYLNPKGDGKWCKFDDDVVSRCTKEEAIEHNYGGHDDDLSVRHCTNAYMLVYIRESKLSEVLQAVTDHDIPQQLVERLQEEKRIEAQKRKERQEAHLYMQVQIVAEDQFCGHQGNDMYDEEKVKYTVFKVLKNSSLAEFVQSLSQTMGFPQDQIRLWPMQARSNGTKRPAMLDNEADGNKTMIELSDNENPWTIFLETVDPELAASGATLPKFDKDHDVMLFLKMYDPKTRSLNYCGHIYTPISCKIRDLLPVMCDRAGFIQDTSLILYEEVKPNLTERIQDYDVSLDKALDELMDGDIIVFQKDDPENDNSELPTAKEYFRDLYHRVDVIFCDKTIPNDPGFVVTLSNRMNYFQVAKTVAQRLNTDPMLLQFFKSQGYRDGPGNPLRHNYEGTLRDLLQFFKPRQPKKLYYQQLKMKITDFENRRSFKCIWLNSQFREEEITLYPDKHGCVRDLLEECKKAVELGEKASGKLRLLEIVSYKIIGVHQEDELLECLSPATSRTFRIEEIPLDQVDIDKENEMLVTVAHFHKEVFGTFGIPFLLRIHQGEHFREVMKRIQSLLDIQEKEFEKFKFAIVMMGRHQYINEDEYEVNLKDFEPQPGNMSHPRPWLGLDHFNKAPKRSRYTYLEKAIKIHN
How it was run: as §1

USP8 = molecular target: T5, USP8 (UniProt P40818)
T5 sequence (whole entry): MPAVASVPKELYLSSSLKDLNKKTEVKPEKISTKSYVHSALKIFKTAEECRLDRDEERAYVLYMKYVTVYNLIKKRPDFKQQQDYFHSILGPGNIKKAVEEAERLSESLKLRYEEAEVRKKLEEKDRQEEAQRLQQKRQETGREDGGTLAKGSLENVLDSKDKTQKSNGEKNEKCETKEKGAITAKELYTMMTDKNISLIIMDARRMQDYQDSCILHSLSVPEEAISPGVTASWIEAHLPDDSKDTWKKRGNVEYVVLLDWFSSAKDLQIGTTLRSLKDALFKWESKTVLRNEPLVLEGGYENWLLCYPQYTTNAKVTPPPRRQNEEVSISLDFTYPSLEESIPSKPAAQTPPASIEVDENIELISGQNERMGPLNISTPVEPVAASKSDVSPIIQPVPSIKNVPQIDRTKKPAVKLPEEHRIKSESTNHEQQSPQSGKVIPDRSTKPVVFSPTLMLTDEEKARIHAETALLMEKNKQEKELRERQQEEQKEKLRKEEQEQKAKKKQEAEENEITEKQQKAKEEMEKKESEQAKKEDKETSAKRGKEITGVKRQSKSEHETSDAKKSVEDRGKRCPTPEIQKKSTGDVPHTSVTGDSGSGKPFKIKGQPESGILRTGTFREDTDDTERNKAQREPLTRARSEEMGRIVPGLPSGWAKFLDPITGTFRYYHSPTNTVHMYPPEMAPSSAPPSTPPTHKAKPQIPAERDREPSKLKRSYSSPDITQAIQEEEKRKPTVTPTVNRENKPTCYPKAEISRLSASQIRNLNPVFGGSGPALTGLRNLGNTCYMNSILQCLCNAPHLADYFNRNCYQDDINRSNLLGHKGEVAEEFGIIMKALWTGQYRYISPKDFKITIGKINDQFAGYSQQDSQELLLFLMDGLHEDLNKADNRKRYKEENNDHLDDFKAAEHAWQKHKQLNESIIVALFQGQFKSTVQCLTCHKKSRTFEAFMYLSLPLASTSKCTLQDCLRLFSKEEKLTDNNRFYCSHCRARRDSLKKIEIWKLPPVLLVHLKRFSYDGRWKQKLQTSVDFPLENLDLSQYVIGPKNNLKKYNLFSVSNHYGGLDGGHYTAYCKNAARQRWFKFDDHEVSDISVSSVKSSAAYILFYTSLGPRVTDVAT
How it was run: as §1

USP9X = USP9X (UniProt Q93008)
How it was run: as §1

UniProt O00487 = molecular target: UniProt O00487
Sequence of UniProt O00487 (O00487 whole entry): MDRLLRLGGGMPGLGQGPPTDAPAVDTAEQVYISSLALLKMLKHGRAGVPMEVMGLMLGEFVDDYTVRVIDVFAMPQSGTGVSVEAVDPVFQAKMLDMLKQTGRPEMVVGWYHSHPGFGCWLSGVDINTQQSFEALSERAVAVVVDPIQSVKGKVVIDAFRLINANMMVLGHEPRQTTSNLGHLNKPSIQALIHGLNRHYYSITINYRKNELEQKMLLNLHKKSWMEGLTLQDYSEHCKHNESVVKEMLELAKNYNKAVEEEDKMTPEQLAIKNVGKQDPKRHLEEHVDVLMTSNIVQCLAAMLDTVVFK
How it was run: as §1

Measured: log2 ratio of Biotin-Ahx-Ub-VS probe labelling

O=C(CCl)N1CCN(C(=O)Nc2ccccc2)CC1
inactive: USP42 0.532 | USP46 -0.0442 | USP47 -0.216 | USP48 -0.158 | USP5 0.398 | USP54 0.404 | USP7 -0.132 | USP8 0.0931 | USP9X 0.0323 | UniProt O00487 -0.0538
